Screening data: PubChem, Broad Institute
Tgondii IFNg: blocks Toxoplasma gondii growth in the presence of IFN-gamma; Toxoplasma gondii growth in IFN-gamma-treated host cells; stronger effect = lower value; activity change, negative = inhibition, % (concentration not given with the values); hit rate 3.8% among 69,000; AID 1259416; in the data active = activity change below about -70%, passing the limit was not always enough;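 note: host cells are HeLa cells infected with Toxoplasma gondii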
Numbers stand for hits; . = inactive; ! = not active in a repeat. The sample as a whole holds a higher share of hits than the screen did.

SMILES | Tgondii IFNg
Cc1cc(C(=O)NC2CC3(CCOCC3)Oc3ccccc32)on1 (centres undefined) | .
CC1=C(C(=O)N2CCN(c3ccccc3)CC2)C2(CCN(S(=O)(=O)c3cccs3)CC2)OC1=O | .
CCCCNC(=O)Cn1c(=O)cc(-c2nc(C)no2)c2ccccc21 | .
O=C(Nc1ccc2c(c1)OCO2)N1CCC2(CC1)Nc1cc(F)ccc1-n1cccc12 | .
Cc1ccc(C2c3[nH]c4ccccc4c3CCN2C(=O)c2ccc(N(C)C)cc2)cc1 (centres undefined) | -119
Cc1ccc(S(=O)(=O)N2CCC3(CCCN(Cc4c(C)noc4C)C3)C2)cc1 (centres undefined) | .
CCc1nc(N)nc(N)c1-c1ccc(Cl)cc1 | -95
CCN(C(=O)c1nc2c(s1)CCCN2C)C(C)C | .
COc1ccc(S(=O)(=O)N(C)C[C@H]2OCCCC[C@H](C)Oc3ccc(NC(=O)Cc4ccccc4)cc3C(=O)N([C@@H](C)CO)C[C@@H]2C)cc1 | -107.9
O=C(Cn1ncc2c(N3CCN(c4ccccc4)CC3)ncnc21)Nc1ccc(OC(F)(F)F)cc1 | .
COC1COC2(CCN(C(=O)c3cscn3)CC2)C1 (centres undefined) | .
C=CCOC(=O)N1CCC(Oc2ccc3ncccc3c2)(C(=O)O)CC1 | .
O=C(CCCOc1ccc(F)cc1F)Nc1ccc2nc[nH]c(=O)c2c1 | .
CCc1ccc(NC(=O)NCC(c2cccnc2)c2cn(C)c3ccccc23)cc1 (centres undefined) | .
CC(C)N1CCC2(CC1)CC(COCC1CC1)N(Cc1cccnc1)C2 (centres undefined) | .
c1cc(-c2nccn2Cc2ccco2)cc(-n2cccn2)c1 | .
Cc1nc2n(c(=O)c1CCN1CCC(c3noc4cc(F)ccc34)CC1)CCCC2O (centres undefined) | .
O=C(CN1CCCC1Cn1cccn1)Nc1nc(-c2ccc(F)cc2)cs1 (centres undefined) | -77.2
CC(=O)N[C@@H](Cc1ccccc1)C(=O)N1C[C@H]2[C@H](N)c3ccccc3[C@H]2C1 | .
Cn1nc(-c2cccc(F)c2)c2c1C[C@H]1CN(Cc3ccncc3)C[C@H]21 | .
O=C(O)c1ccc(OCc2ccccc2)cc1 | .
CCOC(=O)c1[nH]c(C)c(S(=O)(=O)NC2CCCCNC2=O)c1C (centres undefined) | -95.1
Cc1oc(-c2ccc(NC(=O)c3cccc(Cl)c3)cc2)nc1Cn1cccn1 | .
CC(C)c1c(O)ccc2c1CCC1C(C)(C)CCC[C@]21C (some centres undefined) | .
Cc1oc(-c2ccc(NC(=O)c3cc(F)cc(F)c3)cc2)nc1Cn1cccn1 | .
SMILES | Tgondii IFNg
COc1ncnc2c1CCN(C(=O)NCc1cccc(F)c1)CC2 | .
CNC(=O)c1cc(=O)n(CC(=O)Nc2cccc(SC)c2)c2ccccc12 | .
Cc1nccn1-c1ccccc1CNC(=O)c1cc(C(C)C)nn1C | .
CCN1c2cc(C)ccc2-n2cccc2C12CCN(C(=O)Nc1ccc(OC)cc1OC)CC2 | -72
CC[C@H](CC#N)OC(=O)N[C@@H](C)c1cccc(NC(=O)Nc2ccc(-c3cnco3)c(OC)c2)c1 | -82
O=S(=O)(c1ccc(F)cc1F)N1CCc2nc(-c3ccccc3)sc2C1 | .
Cc1cc2nc(CN3CCCC(CCc4ccc(F)cc4F)C3)cc(=O)n2[nH]1 (centres undefined) | .
O=C(c1ccc(-n2cnnn2)cc1)N1CC[C@@H](c2ccc(F)cc2)[C@H](O)C1 | .
Cc1ccc2[nH]c(-c3nc(CCN(C)C(=O)c4cccn4C)no3)cc2c1 | .
COc1ccc(-c2nc(NCCN3CCOCC3)c3ccccc3n2)cc1 | .
COc1ccc2nc(Cl)c(CNCc3ccccc3F)c(N3CCOCC3)c2c1 | -99
Cc1ccc(C)c(NC(=O)CN2C(=O)CCc3cc(S(=O)(=O)N4CCCCC4C)ccc32)c1 (centres undefined) | .
CCSc1ncc(CN(C)Cc2cc(=O)[nH]c3ccccc23)cn1 | .
COc1ccc(-c2nc3c(s2)CN(S(=O)(=O)c2ccc(C)cc2)CC3)cc1 | -76
COc1ccc(CC(=O)N2CCN(S(=O)(=O)c3cc4c5c(c3)CCN5C(=O)CC4)CC2)cc1 | .
COc1cccc(-c2nc3c(s2)CN(S(=O)(=O)c2cccc(C)c2)CC3)c1 | -105.1
Cc1cccc(-c2cc3nc(C)cc(=O)n3[nH]2)c1 | .
COc1cc(C(=O)N2CCc3c([nH]c4ccccc34)C2c2ccc(C)cc2)cc(OC)c1OC (centres undefined) | .
Cc1cc(NC(=O)Cn2ncc3c(N4CCC(C)CC4)ncnc32)ccc1Br | .
O=C(Cn1c(=O)cc(C(=O)N2CCCCC2)c2ccccc21)Nc1ccc2c(c1)OCCO2 | .
CC(C)c1cc(C(=O)NCc2nc(-c3ccccc3)no2)n(C)n1 | -100
O=C(c1ccccc1Br)N1CCc2c([nH]c3ccccc23)C1c1ccc(F)cc1 (centres undefined) | .
Cc1ccc(S(=O)(=O)N2[C@@H]3CNC[C@H]2C3c2ccc(/C=C/c3ccccc3)cc2)cc1 (some centres undefined) | .
C[C@@H]1CN([C@@H](C)CO)C(=O)CCCn2nncc2CO[C@H]1CN(C)C(=O)c1cc(-c2ccccc2)on1 | .
CCOc1ccccc1NC(=O)c1nnn(Cc2nc(-c3ccccc3)oc2C)c1C | .
SMILES | Tgondii IFNg
COc1cc(C(=O)N2CCc3c([nH]c4ccccc34)C2c2ccc(Cl)cc2)cc(OC)c1OC (centres undefined) | .
COc1ccccc1-c1[nH]n2c(=O)cc(CC(C)n3cccn3)nc2c1C (centres undefined) | .
Cc1ccc(Nc2nc(C(=O)Nc3ccc(F)cc3C)nc3ccccc23)cc1 | .
Cc1[nH]cnc1-c1nccn1CC(C)Oc1cccnc1 (centres undefined) | .
CC(C)C(=O)N1CCC2(Cc3ccccc3NC2=O)C1 (centres undefined) | .
c1ccc(CNc2cc(-c3nccc4occc34)c3cc[nH]c3n2)nc1 | .
CCOc1cccc(C2c3[nH]c4ccccc4c3CCN2C(=O)c2ccc(C)cc2)c1 (centres undefined) | -122
CCN(CC)C(=O)c1cn[nH]c1C1CCCCN1C(=O)c1cccc(-c2ccc(F)cc2)c1 (centres undefined) | .
C[C@]12CCC3C(CC=C4C[C@@H](O)CC[C@@]43C)C1CCC2[C@]1(C)CCC(=O)O1 (some centres undefined) | .
O=C(NC1CCNCC1)c1[nH]ncc1NC(=O)c1c(Cl)cccc1Cl | -72.1
Cc1ccc(NC(=O)CN2C(=O)CCc3cc(Br)ccc32)cc1F | .
CC(C)(C)C(=O)N1CCN(C2c3ccccc3-c3ccccc32)CC1 | -94
Cc1cc2c(cc3c(=O)n(CCC#N)nc(C)n32)s1 | -90.5
Cc1ccc2[nH]c(C(=O)NCc3cccnc3)c(NC(=O)c3ccc(Cl)cc3)c2c1 | .
O=C(CN1C(=O)NC2(CCCCC2)C1=O)NC1(C#Cc2nccs2)CCCCC1 | .
CN1C(=O)CCCC12CCCN(C(=O)CCc1ccccc1)C2 (centres undefined) | .
CN(C)C(=O)N1CCCn2cnc(COCC3CC3)c2C1 | .
COc1cccc(-c2nc(C)c(-c3ccc(SCc4ccc(Br)cc4)nn3)s2)c1 | .
O=C(CCc1ccccc1)N1CCC2(CC1)Nc1ccc(Cl)cc1-n1cccc12 | -121.5
Cn1cnc(S(=O)(=O)NC2CCc3c(ccc(=O)n3C)C2)c1 (centres undefined) | .
Cc1ccsc1C(CNC(=O)c1cc2n(n1)CCCN(C)C2)N(C)C (centres undefined) | .
CCN(C(=O)c1cnc(NC)nc1)C1CCN(C)CC1 | .
O=C1NC(CC(=O)N2C[C@H](C(=O)O)[C@@H](c3ccc(F)cc3)C2)c2ccccc21 (some centres undefined) | .
